Test results from article PMC4336329 (PLoS ONE, 2015).
The whole screen tested about 310,000 compounds, of which about 2,200 (0.71%) showed an effect of 50% or more. The effect is printed as a negative number. The sample holds strong results, similar compounds and a random draw of the others, so the mix is not that of the screen.

Molecular target: human ether-à-go-go-related gene (hERG) potassium channel (human, UniProt Q12809)
Assay: primary screen, population patch clamp on CHO cells stably expressing hERG; higher = less effect of the substance

human ether-à-go-go-related gene (hERG) potassium channel, sequence (Q12809 whole entry, looked up): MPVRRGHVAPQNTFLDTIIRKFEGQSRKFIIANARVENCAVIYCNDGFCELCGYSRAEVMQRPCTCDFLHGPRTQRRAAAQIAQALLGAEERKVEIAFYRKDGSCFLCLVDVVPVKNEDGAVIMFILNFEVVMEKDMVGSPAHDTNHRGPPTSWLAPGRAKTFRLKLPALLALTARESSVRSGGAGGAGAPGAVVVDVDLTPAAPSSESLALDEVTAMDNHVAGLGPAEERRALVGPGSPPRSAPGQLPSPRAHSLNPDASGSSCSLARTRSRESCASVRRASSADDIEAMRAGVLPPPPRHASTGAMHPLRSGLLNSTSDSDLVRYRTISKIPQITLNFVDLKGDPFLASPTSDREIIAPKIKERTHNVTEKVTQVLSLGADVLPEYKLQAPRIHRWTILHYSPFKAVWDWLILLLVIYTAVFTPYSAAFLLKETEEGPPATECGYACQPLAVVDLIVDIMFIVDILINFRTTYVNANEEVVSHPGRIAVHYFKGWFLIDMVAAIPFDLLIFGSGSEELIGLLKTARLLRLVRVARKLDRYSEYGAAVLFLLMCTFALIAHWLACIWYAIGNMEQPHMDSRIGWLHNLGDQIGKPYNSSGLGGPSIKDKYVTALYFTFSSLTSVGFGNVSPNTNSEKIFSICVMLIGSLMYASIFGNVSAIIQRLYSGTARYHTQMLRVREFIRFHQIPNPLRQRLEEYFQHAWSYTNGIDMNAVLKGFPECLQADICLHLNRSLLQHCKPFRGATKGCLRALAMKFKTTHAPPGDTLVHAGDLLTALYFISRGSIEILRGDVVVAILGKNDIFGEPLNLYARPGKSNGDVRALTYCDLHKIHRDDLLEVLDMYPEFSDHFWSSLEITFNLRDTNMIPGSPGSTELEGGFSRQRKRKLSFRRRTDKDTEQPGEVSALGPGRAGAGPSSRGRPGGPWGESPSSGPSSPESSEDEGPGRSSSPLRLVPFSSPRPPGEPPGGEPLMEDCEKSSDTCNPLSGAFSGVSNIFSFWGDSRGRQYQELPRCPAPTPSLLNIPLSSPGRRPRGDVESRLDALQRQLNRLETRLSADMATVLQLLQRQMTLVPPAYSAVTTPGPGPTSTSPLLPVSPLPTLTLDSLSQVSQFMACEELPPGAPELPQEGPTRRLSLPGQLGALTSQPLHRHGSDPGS

Row | Structure (SMILES) | hERG current change (%, negative = inhibition) at 1uM [%]
1 | CCOC(=O)c1cnc2c(C)cccc2c1NCCc1ccc(OC)c(OC)c1 | -4.73
2 | COc1cccc(OCC(O)CN2CCN(c3ccc(Cl)cc3)CC2)c1 (centres unmarked) | -14.1
3 | COC(=O)c1ccccc1NC(=O)CNc1cc(Cl)ccc1N1CCOCC1 | -0.671
4 | CC(Sc1nc2ccccc2n1C)C(=O)Nc1ccc(N2CCOCC2)cc1 (centres unmarked) | 6.2
5 | N=c1c(C(=O)NCc2ccc3c(c2)OCO3)cc2c(=O)n3ccccc3nc2n1CC1CCCO1 (centres unmarked) | -84.2
6 | O=C(N/N=C/c1ccc2c(c1)OCO2)c1ccc(COCC(F)(F)C(F)F)cc1 | 9.11
7 | CCCCN1C2CCCC1CC(NC(=O)c1cccc(Cl)c1)C2 (centres unmarked) | -63
8 | COc1ccc(N2CCN(C(=O)c3cccc(NC(=O)c4ccco4)c3)CC2)cc1 | -8.07
9 | COc1ccc(-c2cc(C)no2)cc1S(=O)(=O)N(C)c1cccc(C)c1 | -62.5
10 | O=C1CC(N2CCN(C3CCc4ccccc4C3)CC2)C(=O)N1c1ccccc1 (centres unmarked) | -42.7
11 | O=C(Cn1nc(-c2ccccc2)c2ccccc2c1=O)Nc1ccc2c(c1)nc1n2CCOC1 | 13.3
12 | CC(NC(=O)c1ccc(S(=O)(=O)N(C)C)cc1)c1ccc(-n2ccnc2)cc1 (centres unmarked) | -40.5
13 | CN(Cc1ccccc1)C(=O)CCc1ccccc1 | 13.8
14 | COc1ccc(-n2nc(C(=O)NCC(=O)N3CCCCC3)c3ccccc3c2=O)c(OC)c1 | 15.2
15 | COc1ccc(C(=O)/C=C/c2cn(CN3CCN(C)CC3)c3ccccc23)cc1 | -3.29
16 | CCC(=O)N1CCN(CCN=CC2=C(O)CC(c3cccs3)CC2=O)CC1 (centres unmarked) | 9.17
17 | Cc1ccc2nc3nc(NCC4CCCO4)c(C(=O)NC4CCCC4)cc3c(=O)n2c1 (centres unmarked) | -83.8
18 | COc1ccc(-c2[nH]ncc2CN2CCN(c3ccccn3)CC2)c(OC)c1 | 2.51
19 | Cc1ccc(NC(=O)C(C)Sc2nnc(-c3cccnc3)o2)cc1 (centres unmarked) | 14
20 | COc1ccc(N2CCc3c(C)nc4c(OC)cc(OC)cc4c32)c(OC)c1 | -47.6
21 | Br.O=C(CN1CCCCC1)c1ccc(OC(F)F)cc1 | -63.4
22 | O=C(COC(=O)c1ccco1)NCC1CCCO1 (centres unmarked) | -0.29
23 | Brc1ccc2c(c1)C(OC1CN3CCC1CC3)c1ccccc1CS2.O=C(O)/C=C\C(=O)O (centres unmarked) | -27.6

Row | Structure (SMILES) | hERG current change (%, negative = inhibition) at 1uM [%]
24 | CC1N(C(=O)N2CCOCC2)CCN1S(=O)(=O)c1ccc(Cl)cc1 (centres unmarked) | 4
25 | CC(NS(=O)(=O)/C=C/c1ccccc1)C(=O)O (centres unmarked) | 12.5
26 | Cn1cccc1/C=N/N1CCN(c2ccccc2)CC1 | 18.1
27 | CC/C(=C\c1oc2cc3ccccc3cc2[n+]1CC)Nc1ccccc1.[I-] | -83.7
28 | O=C(COc1ccc(Cl)cc1Cl)Nc1nc2n(n1)C(c1ccccc1)CC(=O)N2 (centres unmarked) | 1.52
29 | O=C(Nc1nc(-c2ccccc2)cs1)c1ccc(N2CCOCC2)c([N+](=O)[O-])c1 | 31.6
30 | Cc1c(Cl)c([N+](=O)[O-])nn1CCCC(=O)Nc1cc(Cl)ccc1Cl | -10.9
31 | Cn1cc(CN2CCC(C(=O)Nc3cccc(-c4cccc(F)c4)c3)CC2)cn1 | -37.9
32 | CCCC(=O)Nc1nnc(CCc2ccccc2)s1.Cl | 12.1
33 | O=C1C=C(NCC2CCCO2)C2(CCCCC2)O1 (centres unmarked) | 15.6
34 | CCCN(CCC)CCCOC(=O)c1ccc(Cl)cc1Cl.Cl | -56.8
35 | CN1C(=O)c2oc3ccccc3c(=O)c2C1c1ccncc1 (centres unmarked) | 5.81
36 | Cc1cccc(C)c1OCC(O)CN.Cl.O (centres unmarked) | 10.5
37 | O=C1OCCC1Sc1nc2ccccc2c(=O)n1Cc1ccc(F)cc1 (centres unmarked) | -37.5
38 | COCCN1Cc2cc3cc(C)ccc3nc2SC1=Nc1ccc(OC)cc1 | 9.8
39 | CCOC(=O)Cc1csc(NC(=O)c2ccc(OC)c(OC)c2)n1.Cl | -6.29
40 | COc1ccc(CCNC(=O)C2CCN(Cc3nc(-c4ccccc4C)oc3C)CC2)cc1OC | -59.9
41 | CC1CCCC(C)N1c1nnc(N)s1 (centres unmarked) | 10.6
42 | COc1ccc(C(=O)C2CCCN(Cc3ccc(C)s3)C2)c(OC)c1 (centres unmarked) | -2.87
43 | Cc1cc(C=C2C(=O)NC(=O)NC2=O)c(C)n1-c1ccc2c(c1)OCO2 | 13.5
44 | CCC(Oc1ccc2c(c1)C(=O)CC(C)(C)O2)C(=O)NCCN1CCCCCC1.O=C(O)C(=O)O (centres unmarked) | -9.15
45 | O=C(C1=C(O)C(=O)N(CCCN2CCOCC2)C1c1ccc(Cl)cc1)c1cc2ccccc2o1 (centres unmarked) | 15.8
46 | O=C(C[n+]1cccc2ccccc21)c1ccc([N+](=O)[O-])cc1.[Br-] | -53.8

Row | Structure (SMILES) | hERG current change (%, negative = inhibition) at 1uM [%]
47 | Cc1cccnc1NC(=S)NCCc1ccccc1 | -3.36
48 | Cc1cccc(CN2CCCC(C(=O)c3ccc(C(F)(F)F)cc3)C2)n1 (centres unmarked) | -40
49 | COc1ccc(C(=O)c2coc3ccc(O)c(CN4CCOCC4)c23)cc1 | 1.63
50 | CCN(CC)C(=O)Cn1cc(S(=O)(=O)CC(=O)N2CCOCC2)c2ccccc21 | 7.45
51 | CCOCCCn1c(=NC(=O)c2cccnc2)c(C(=O)OCC)cc2c(=O)n3ccccc3nc21 | -67.8
52 | O=C(Cc1ccc([N+](=O)[O-])cc1)OCc1c(F)cccc1Cl | 14.7
53 | COc1cc(-c2nc3cnccc3n2C)cc(OC)c1OC | 2.44
54 | NC1=Nc2cccc3cccc1c23 | 12.8
55 | COCCn1nnnc1C(c1ccc(OC)cc1OC)N1CCN(c2ccccc2F)CC1.Cl (centres unmarked) | -2.19
56 | CCCN(CCC)CCCNC(=O)c1cn(-c2ccc(OC)cc2)c(=O)c2ccccc12 | 1.46
57 | CCOC(=O)C1(CCOc2ccccc2)CCN(Cc2nccn2CC)CC1 | -5.37
58 | CCN1CCN(c2oc(COc3ccc(-c4ccccc4)cc3)nc2C#N)CC1 | 10.1
59 | COc1ccc(OCC(=O)Nc2ccc(N3CCN(C(=O)c4ccccc4)CC3)c(Cl)c2)cc1 | 9.86
60 | Cc1cccc(OCC(O)CN2CCc3ccccc3C2)c1.Cl (centres unmarked) | -0.945
61 | Cc1cccc(CN2CCC(C(=O)Nc3cccc(-c4cscn4)c3)CC2)n1 | -4.56
62 | CCn1c(SCC(=O)c2c(N)n(C)c(=O)n(C)c2=O)nnc1-c1ccccc1 | 14.2
63 | CCOc1ccccc1CN1CCN(CCCc2ccccc2)CC1CCO (centres unmarked) | -30
64 | CCOc1ccc2nc(N3CCC(C(=O)N4CCN(c5ncccn5)CC4)CC3)sc2c1 | 4.83
65 | COc1ccc(CNC(=O)c2cc3c(=O)n4ccccc4nc3n(CC3CCCO3)c2=N)cc1 (centres unmarked) | -80.4
66 | CCCCn1c(N)c(C(=O)NCCN2CCOCC2)c2nc3ccccc3nc21 | -21
67 | COc1cc(S(=O)(=O)n2cnc(C)c2)ccc1Cl | 6.58
68 | Cl.c1ccc2c(c1)N1CCN=C1N2CCN1CCCCC1 | 3.76
69 | COc1ccccc1Nc1nc(N)nc(CN2CCc3ccccc3C2)n1 | -2.7

Row | Structure (SMILES) | hERG current change (%, negative = inhibition) at 1uM [%]
70 | COc1ccc(C(CCN2CCCC2)c2c(O)cc(OC)cc2OC)cc1 (centres unmarked) | -21.1
71 | COc1cc(NC(=O)c2ccccc2F)c(OC)cc1NC(=O)CN1CCCCC1.Cl | 1.58
72 | O=C(N/N=C/c1ccc(Cl)s1)C(O)c1ccccc1 (centres unmarked) | 16.4
73 | CC(C)N1CCN(Cc2cccn2-c2nccs2)CC1CCO (centres unmarked) | 11.5
74 | CSCCC(NC(=O)OCc1ccccc1)C(=O)NCc1cccnc1 (centres unmarked) | 9.52
75 | O=[N+]([O-])c1ccc(C(O)CN2CCN(C/C=C/c3ccccc3)CC2)cc1 (centres unmarked) | -85.5
76 | O=C(O)CCc1ccc(-c2ccccc2)n1-c1cccc(C(=O)O)c1 | 15.2
77 | CCOc1ccc(-c2cc(C)[n+](CCc3ccc(OC)c(OC)c3)c(-c3ccc(OCC)cc3)c2)cc1.[O-][Cl+3]([O-])([O-])[O-] | -70.1
78 | N#CCCN=C(NS(=O)(=O)c1ccccc1)c1ccccc1 | 2.49
79 | OCC1(CCc2ccccc2)CCN(Cc2cc(Cl)ccc2O)CC1 | -5.01
80 | CC(/C=N/NC(=O)c1ccncc1)=C\c1ccco1 | 14.7
81 | Cc1ccc2nc3c(cc(C(=O)NCCc4ccccc4)c(=N)n3CC3CCCO3)c(=O)n2c1 (centres unmarked) | -84
82 | O=C(COc1ccc(Br)cc1CNC1CCCCC1)NCCc1ccccc1 | -59
83 | CC(=O)NCCC(=O)Nc1nc2ccc(Oc3ccccc3)cc2s1 | 2.19
84 | Cc1cc(NS(=O)(=O)c2ccc(NC(=O)COc3ccc(Cl)cc3Cl)cc2)no1 | -0.394
85 | CN(C)CCN(Cc1ccccc1)c1ccccn1.Cl | -19.1
86 | Cc1ccc(NC(=O)CSc2nnc(-c3ccoc3C)n2CCCN(C)C)cc1Cl | -70.2
87 | CC(=O)Oc1ccc(/C=C(\NC(=O)c2ccco2)C(=O)NCc2ccco2)cc1 | -11
88 | CN(C)CCN(Cc1ccco1)C(=O)c1oc2ccccc2c1NC(=O)COc1ccccc1 | -79.3
89 | OC1CCN(C(c2ccc3ncccc3c2)c2nnnn2C2CCCCC2)CC1 (centres unmarked) | -5.3
